Holding throughout (experiment): DAPPL (digital affinity profiling via proximity ligation, sequencing); 10 mM Tris-HCl pH 7.5, 50 mM NaCl, 1 mM DTT, 4% glycerol, room temperature, 30 min; GST-TFs on glutathione beads, 16-mer random dsDNA library, 0.1% formaldehyde crosslink after washing; high values mean tight binding
What all share (conditions): protein: recombinant; tags: N-terminal GST; dsDNA, one strand shown

One experiment concerns the target T1, FLI1 (Homo sapiens, UniProt Q01543 1-452).
T1 sequence: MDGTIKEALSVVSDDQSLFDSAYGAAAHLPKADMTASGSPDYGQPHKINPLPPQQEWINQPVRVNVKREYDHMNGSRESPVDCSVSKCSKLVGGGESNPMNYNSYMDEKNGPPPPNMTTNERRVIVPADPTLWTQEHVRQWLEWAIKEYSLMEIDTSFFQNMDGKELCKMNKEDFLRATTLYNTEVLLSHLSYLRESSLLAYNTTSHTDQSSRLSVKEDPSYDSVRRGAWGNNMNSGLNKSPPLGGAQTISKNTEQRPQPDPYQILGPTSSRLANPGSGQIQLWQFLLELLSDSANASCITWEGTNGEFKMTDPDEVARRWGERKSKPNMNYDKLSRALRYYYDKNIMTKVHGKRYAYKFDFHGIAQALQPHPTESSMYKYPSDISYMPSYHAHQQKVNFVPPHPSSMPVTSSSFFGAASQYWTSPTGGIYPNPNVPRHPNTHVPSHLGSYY
The method in brief: (§1)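 Binding signal is given per hexamer as its read frequency for a factor divided by its frequency in the tag-only sample. GST-fused human transcription factors were expressed in yeast, captured on glutathione beads, barcoded with DNA and pooled with that sample, then incubated with 200 nmole of a 16-mer random double-stranded DNA library in Tris/NaCl/DTT/glycerol buffer for 30 min at room temperature. The pools were then washed, crosslinked, proximity-ligated, amplified by PCR and sequenced on an Illumina NextSeq500.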

A further experiment addresses T2, ELK1 (Homo sapiens, UniProt P19419 1-428).
T2 sequence: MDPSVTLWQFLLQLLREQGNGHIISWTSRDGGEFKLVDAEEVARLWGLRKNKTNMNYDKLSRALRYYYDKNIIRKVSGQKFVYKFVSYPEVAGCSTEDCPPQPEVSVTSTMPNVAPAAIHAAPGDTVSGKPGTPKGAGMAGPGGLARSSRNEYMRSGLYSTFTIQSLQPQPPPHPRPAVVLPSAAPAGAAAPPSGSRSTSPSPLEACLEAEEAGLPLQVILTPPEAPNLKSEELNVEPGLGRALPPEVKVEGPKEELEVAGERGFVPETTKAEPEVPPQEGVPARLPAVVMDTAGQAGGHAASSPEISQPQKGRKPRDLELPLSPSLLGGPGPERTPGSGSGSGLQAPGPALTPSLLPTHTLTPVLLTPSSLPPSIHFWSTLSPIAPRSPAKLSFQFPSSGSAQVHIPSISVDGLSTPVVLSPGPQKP
The method in brief: as §1

The target in a further experiment is T3, GABPA (Homo sapiens, UniProt Q06546 1-454).
T3 sequence: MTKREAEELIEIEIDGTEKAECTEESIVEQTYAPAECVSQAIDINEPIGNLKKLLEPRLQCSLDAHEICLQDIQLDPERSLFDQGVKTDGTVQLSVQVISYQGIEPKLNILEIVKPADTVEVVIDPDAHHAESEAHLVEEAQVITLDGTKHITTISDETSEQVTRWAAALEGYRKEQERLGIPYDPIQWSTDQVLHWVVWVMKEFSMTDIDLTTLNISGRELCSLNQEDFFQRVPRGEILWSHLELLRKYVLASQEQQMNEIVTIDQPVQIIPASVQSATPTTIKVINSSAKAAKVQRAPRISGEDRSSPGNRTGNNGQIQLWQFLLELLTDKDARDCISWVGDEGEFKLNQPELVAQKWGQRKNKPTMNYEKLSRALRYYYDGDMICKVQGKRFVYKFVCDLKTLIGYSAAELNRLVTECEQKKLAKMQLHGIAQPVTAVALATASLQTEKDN
The method in brief:
as §1

The target in the next experiment is T4, ERG (Homo sapiens, UniProt P11308 1-479).
T4 sequence: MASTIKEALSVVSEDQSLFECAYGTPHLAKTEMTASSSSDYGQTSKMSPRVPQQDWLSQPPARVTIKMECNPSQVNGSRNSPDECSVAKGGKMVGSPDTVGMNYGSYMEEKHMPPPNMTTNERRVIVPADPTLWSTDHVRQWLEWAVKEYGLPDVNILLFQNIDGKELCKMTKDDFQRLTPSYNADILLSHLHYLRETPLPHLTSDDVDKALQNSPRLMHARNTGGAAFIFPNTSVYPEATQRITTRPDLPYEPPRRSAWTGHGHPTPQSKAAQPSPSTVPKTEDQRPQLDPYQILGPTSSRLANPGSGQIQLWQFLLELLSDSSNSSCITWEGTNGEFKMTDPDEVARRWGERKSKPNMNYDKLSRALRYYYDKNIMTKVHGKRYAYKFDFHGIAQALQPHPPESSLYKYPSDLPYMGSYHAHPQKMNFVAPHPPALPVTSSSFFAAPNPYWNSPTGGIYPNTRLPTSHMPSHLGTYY
The method in brief:
as §1

A further experiment addresses ELF1 (Homo sapiens, UniProt P32519 1-619). In outline: as §1
Another experiment has as its target T5, EHF (Homo sapiens, UniProt Q9NZC4 1-300).
T5 sequence: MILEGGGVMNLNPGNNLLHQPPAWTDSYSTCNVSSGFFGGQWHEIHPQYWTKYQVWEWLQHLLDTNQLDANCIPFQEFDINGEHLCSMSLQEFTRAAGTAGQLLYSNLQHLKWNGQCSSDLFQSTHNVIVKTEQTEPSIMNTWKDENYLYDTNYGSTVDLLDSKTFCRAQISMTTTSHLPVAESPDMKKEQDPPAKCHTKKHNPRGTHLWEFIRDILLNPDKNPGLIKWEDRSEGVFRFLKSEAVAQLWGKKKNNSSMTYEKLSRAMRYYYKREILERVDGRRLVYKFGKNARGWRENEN
In outline:
as §1

In the next experiment the target is SPI1 (Homo sapiens, UniProt P17947 1-270). In outline:
as §1

The target in the next experiment is SPIB (Homo sapiens, UniProt Q01892 1-262). In outline:
as §1

The target of another experiment is T6, FEV (Homo sapiens, UniProt Q99581 1-238).
T6 sequence: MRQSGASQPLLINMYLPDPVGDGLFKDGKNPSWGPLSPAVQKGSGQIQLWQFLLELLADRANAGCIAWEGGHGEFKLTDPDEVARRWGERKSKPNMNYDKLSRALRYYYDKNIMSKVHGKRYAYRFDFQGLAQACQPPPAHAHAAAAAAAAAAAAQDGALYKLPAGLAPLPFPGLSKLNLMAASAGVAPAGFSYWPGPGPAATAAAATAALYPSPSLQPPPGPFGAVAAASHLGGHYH
The method in brief:
as §1

For the next experiment, the target named is ETV5 (Homo sapiens, UniProt P41161 1-510). The method in brief:
as §1

The target of a further experiment is T7, SPIC (Homo sapiens, UniProt Q8N5J4 1-248).
T7 sequence: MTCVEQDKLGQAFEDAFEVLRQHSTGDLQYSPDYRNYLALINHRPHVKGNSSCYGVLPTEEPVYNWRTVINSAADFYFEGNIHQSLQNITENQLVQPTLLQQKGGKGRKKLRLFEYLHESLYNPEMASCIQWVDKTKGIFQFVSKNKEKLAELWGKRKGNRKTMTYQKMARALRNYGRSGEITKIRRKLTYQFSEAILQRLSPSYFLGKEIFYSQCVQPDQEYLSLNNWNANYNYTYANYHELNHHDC
In outline:
as §1

Another experiment concerns the target ELF4 (Homo sapiens, UniProt Q99607 1-663). The method in brief:
as §1

The target in another experiment is T8, ELK4 (Homo sapiens, UniProt P28324-2 1-405).
T8 sequence: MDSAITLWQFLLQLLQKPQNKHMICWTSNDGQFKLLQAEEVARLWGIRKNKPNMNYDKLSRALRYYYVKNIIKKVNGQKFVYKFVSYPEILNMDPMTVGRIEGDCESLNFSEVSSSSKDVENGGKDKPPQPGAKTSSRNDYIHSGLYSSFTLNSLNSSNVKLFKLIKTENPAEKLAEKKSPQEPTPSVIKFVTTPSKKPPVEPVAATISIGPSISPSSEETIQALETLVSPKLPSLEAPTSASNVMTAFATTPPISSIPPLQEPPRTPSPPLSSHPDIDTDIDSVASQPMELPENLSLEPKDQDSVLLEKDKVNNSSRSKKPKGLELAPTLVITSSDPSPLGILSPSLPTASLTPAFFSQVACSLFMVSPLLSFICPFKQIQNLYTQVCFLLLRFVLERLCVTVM
In outline: as §1

The target of another experiment is T9, ETV2 (Homo sapiens, UniProt O00321 1-342).
T9 sequence: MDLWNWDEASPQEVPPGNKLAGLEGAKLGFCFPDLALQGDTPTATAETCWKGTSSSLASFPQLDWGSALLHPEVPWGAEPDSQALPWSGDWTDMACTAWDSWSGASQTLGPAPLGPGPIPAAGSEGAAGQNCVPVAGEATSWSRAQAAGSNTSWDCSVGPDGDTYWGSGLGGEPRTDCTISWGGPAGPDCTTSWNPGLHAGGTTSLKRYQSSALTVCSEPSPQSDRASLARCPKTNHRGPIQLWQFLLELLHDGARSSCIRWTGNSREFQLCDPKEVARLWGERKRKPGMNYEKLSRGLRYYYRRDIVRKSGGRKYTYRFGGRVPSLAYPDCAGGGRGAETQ
The method in brief:
as §1

Another experiment concerns the target T10, ELF3 (Homo sapiens, UniProt P78545 1-371).
T10 sequence: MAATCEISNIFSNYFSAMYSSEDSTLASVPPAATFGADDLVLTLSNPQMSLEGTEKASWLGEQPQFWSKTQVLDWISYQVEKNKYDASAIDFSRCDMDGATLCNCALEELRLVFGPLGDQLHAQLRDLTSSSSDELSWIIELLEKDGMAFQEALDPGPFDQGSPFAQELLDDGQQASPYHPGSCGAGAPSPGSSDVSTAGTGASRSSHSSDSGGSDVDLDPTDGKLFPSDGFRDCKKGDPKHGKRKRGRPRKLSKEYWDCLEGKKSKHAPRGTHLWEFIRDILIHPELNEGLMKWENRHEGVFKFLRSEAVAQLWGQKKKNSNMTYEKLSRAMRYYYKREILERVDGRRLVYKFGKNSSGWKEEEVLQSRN
In outline: as §1

In the next experiment the target is CRX (Homo sapiens, UniProt O43186 1-299). The method in brief:
as §1

Another experiment deals with ETV1 (Homo sapiens, UniProt P50549 1-477). The method in brief: as §1
ETV1, sequence (P50549 whole entry): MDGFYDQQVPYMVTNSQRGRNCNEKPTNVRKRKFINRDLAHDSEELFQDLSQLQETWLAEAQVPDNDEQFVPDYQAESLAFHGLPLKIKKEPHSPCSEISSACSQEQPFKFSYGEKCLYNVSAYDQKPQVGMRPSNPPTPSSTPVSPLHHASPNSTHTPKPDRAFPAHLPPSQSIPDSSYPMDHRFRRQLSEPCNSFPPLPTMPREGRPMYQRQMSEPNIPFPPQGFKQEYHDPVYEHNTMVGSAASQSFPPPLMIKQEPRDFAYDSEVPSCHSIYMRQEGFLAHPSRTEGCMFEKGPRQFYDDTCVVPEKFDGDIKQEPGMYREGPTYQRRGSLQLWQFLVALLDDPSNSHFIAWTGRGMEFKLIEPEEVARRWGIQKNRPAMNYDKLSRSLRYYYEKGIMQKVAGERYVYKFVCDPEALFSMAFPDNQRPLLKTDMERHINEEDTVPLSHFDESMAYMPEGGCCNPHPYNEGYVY
The target in another experiment is T11, ELK3 (Homo sapiens, UniProt P41970 1-407).
T11 sequence: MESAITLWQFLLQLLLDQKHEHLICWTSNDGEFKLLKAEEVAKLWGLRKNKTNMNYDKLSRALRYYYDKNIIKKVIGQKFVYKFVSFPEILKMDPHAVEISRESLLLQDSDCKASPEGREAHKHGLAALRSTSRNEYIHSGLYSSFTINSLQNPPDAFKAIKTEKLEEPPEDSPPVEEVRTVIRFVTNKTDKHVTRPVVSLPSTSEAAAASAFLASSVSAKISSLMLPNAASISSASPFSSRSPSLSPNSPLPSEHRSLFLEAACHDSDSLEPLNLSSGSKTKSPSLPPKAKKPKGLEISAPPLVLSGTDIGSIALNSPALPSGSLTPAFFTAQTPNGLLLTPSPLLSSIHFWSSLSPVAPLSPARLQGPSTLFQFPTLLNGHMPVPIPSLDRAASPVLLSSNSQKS
In outline:
as §1

ELF4, sequence (Q99607 whole entry): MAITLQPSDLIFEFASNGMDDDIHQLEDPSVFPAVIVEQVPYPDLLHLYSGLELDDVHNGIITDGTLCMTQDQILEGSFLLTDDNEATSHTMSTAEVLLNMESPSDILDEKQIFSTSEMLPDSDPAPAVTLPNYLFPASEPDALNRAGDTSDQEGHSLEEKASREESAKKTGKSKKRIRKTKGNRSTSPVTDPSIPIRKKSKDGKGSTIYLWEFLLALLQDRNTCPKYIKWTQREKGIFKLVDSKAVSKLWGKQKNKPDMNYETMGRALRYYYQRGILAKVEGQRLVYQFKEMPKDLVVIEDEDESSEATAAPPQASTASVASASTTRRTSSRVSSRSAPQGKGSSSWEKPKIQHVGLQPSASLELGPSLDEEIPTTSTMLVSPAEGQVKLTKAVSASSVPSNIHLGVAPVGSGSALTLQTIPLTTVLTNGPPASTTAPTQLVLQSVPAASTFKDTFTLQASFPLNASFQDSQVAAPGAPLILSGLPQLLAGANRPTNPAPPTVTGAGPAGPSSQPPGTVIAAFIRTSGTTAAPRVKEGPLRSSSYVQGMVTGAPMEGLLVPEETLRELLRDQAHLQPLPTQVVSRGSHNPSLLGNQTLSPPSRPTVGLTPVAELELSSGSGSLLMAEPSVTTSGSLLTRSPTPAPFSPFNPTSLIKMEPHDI
ETV5, sequence (P41161 whole entry): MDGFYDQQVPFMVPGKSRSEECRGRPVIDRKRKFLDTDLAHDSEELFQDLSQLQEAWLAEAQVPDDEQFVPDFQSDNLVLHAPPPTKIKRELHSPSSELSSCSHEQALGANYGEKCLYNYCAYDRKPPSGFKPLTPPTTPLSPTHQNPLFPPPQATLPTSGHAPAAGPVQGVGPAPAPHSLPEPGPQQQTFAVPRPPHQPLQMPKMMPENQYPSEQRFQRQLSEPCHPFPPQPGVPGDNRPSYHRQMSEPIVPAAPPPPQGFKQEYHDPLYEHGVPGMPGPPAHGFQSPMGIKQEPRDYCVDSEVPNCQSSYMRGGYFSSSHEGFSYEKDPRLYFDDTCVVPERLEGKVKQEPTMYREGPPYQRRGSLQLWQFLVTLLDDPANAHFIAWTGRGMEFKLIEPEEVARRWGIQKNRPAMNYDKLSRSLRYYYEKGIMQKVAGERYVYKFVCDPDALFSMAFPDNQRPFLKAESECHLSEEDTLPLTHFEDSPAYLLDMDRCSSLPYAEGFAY
ELF1, sequence (P32519 whole entry): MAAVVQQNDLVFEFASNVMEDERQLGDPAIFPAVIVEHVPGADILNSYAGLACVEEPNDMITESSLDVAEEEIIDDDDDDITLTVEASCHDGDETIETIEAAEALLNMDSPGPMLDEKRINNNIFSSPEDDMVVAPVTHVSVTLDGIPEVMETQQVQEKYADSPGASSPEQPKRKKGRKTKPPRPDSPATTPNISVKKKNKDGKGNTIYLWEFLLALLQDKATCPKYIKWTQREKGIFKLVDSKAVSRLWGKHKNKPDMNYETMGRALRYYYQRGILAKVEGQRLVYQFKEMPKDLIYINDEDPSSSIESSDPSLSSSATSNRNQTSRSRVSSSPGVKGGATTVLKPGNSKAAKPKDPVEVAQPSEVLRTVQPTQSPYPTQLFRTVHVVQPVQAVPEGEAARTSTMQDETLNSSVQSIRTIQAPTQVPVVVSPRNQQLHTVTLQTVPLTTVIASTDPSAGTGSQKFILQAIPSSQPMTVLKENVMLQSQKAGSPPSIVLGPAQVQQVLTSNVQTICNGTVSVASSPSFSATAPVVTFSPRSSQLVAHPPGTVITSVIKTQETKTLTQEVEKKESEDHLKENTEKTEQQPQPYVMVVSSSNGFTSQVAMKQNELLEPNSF
SPIB, sequence (Q01892 whole entry): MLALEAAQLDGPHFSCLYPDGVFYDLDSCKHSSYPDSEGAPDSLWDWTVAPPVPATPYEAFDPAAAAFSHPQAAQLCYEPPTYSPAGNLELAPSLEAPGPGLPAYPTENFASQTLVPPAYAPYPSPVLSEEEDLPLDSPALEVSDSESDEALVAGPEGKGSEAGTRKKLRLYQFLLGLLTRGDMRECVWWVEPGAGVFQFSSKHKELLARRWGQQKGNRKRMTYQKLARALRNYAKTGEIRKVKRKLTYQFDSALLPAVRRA
CRX, sequence (O43186 whole entry): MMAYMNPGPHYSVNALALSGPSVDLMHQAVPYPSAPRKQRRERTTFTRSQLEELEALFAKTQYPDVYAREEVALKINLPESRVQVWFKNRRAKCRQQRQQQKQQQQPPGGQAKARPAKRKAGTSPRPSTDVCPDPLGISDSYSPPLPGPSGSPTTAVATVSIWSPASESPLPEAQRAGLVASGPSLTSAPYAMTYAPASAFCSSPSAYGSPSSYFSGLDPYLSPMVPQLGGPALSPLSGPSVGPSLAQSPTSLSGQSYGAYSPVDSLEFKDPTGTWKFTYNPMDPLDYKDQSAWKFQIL

As to TGTTGA, the binding signal with FLI1 is 1.15 fold enrichment (6-mer frequency, TF over GST control); in the experiment with ELK1, 1.08 fold enrichment (6-mer frequency, TF over GST control); with GABPA, 1.16 fold enrichment (6-mer frequency, TF over GST control); in the experiment with ERG it was 1.08 fold enrichment (6-mer frequency, TF over GST control); with ELF1, 1.16 fold enrichment (6-mer frequency, TF over GST control); with EHF it was 1.07 fold enrichment (6-mer frequency, TF over GST control). The binding signal with SPI1 was 1.11 fold enrichment (6-mer frequency, TF over GST control); with SPIB, 1.09 fold enrichment (6-mer frequency, TF over GST control); with FEV it was 1.07 fold enrichment (6-mer frequency, TF over GST control); in the experiment with ETV5 it was 1.07 fold enrichment (6-mer frequency, TF over GST control); with SPIC, 1.15 fold enrichment (6-mer frequency, TF over GST control); in the experiment with ELF4, 1.1 fold enrichment (6-mer frequency, TF over GST control). Further, the binding signal is 1.16 fold enrichment (6-mer frequency, TF over GST control) with ELK4; 1.12 fold enrichment (6-mer frequency, TF over GST control) in the experiment with ETV2; 1.09 fold enrichment (6-mer frequency, TF over GST control) with ELF3; 1.02 fold enrichment (6-mer frequency, TF over GST control) with CRX; 1.07 fold enrichment (6-mer frequency, TF over GST control) with ETV1.

Regarding CTGTCA, the binding signal with FLI1 was 1.21 fold enrichment (6-mer frequency, TF over GST control); with ELK1, 1.11 fold enrichment (6-mer frequency, TF over GST control); with GABPA, 1.2 fold enrichment (6-mer frequency, TF over GST control); with ERG, 1.14 fold enrichment (6-mer frequency, TF over GST control); with ELF1 it was 1.19 fold enrichment (6-mer frequency, TF over GST control); with EHF, 1.12 fold enrichment (6-mer frequency, TF over GST control). The binding signal is 1.1 fold enrichment (6-mer frequency, TF over GST control) in the experiment with SPI1; 1.15 fold enrichment (6-mer frequency, TF over GST control) with SPIB; 1.08 fold enrichment (6-mer frequency, TF over GST control) with ELK3; 1.03 fold enrichment (6-mer frequency, TF over GST control) in the experiment with FEV; 1.06 fold enrichment (6-mer frequency, TF over GST control) in the experiment with ETV5; 1.27 fold enrichment (6-mer frequency, TF over GST control) with SPIC. In addition, the binding signal with ELF4 was 1.13 fold enrichment (6-mer frequency, TF over GST control); with ELK4 it was 1.27 fold enrichment (6-mer frequency, TF over GST control); with ETV2 it was 1.19 fold enrichment (6-mer frequency, TF over GST control); with ELF3, 1.16 fold enrichment (6-mer frequency, TF over GST control); with ETV1 it was 1.14 fold enrichment (6-mer frequency, TF over GST control).
